According to the supplement of paper PMC4466140:

target: AgAbp1; test: SPOT peptide array binding signal intensity (averaged, normalized) (arbitrary units (background-subtracted, floor 0; scale differs between SH3 domains)); higher = stronger binding of the SH3 domain to the peptide
How it was run: (§1)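 GST-SH3 fusions from four yeast species, purified on glutathione Sepharose, were incubated at 10 μg/ml overnight at 4°C on membranes of synthetic 15-mer peptides in which cysteines were replaced with serines. Binding signal is the normalized, background-subtracted spot intensity averaged over replicates, in domain-specific arbitrary units.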

Binder	SPOT peptide array binding signal intensity
FPGKKSPRLPHRNKK	2580

target: AgBbc1; test: as above
How it was run: as §1

Binder	SPOT peptide array binding signal intensity
FPGKKSPRLPHRNKK	61.9

target: AgBem1-D1; test: as above
How it was run: as §1

Binder	SPOT peptide array binding signal intensity
FPGKKSPRLPHRNKK	47.5

target: AgBzz1-D1; test: as above
How it was run: as §1

Binder	SPOT peptide array binding signal intensity
FPGKKSPRLPHRNKK	50

target: AgBzz1-D2; test: as above
How it was run: as §1

Binder	SPOT peptide array binding signal intensity
FPGKKSPRLPHRNKK	33.5

target: AgCyk3; test: as above
How it was run: as §1

Binder	SPOT peptide array binding signal intensity
FPGKKSPRLPHRNKK	≤ 0

target: AgFus1; test: as above
How it was run: as §1

Binder	SPOT peptide array binding signal intensity
FPGKKSPRLPHRNKK	6.5

target: AgHof1; test: as above
How it was run: as §1

Binder	SPOT peptide array binding signal intensity
FPGKKSPRLPHRNKK	35.8

target: AgHse1; test: as above
How it was run: as §1

Binder	SPOT peptide array binding signal intensity
FPGKKSPRLPHRNKK	82.5

target: AgLsb1; test: as above
How it was run: as §1

Binder	SPOT peptide array binding signal intensity
FPGKKSPRLPHRNKK	≤ 0

target: AgLsb4; test: as above
How it was run: as §1

Binder	SPOT peptide array binding signal intensity
FPGKKSPRLPHRNKK	1270

target: AgMyo5; test: as above
How it was run: as §1

Binder	SPOT peptide array binding signal intensity
FPGKKSPRLPHRNKK	≤ 0

target: AgNbp2; test: as above
How it was run: as §1

Binder	SPOT peptide array binding signal intensity
FPGKKSPRLPHRNKK	87.2

target: AgRvs167; test: as above
How it was run: as §1

Binder	SPOT peptide array binding signal intensity
FPGKKSPRLPHRNKK	12

target: AgSho1; test: as above
How it was run: as §1

Binder	SPOT peptide array binding signal intensity
FPGKKSPRLPHRNKK	33

target: AgSla1-D1-D2; test: as above
How it was run: as §1

Binder	SPOT peptide array binding signal intensity
FPGKKSPRLPHRNKK	144

target: AgSla1-D3; test: as above
How it was run: as §1

Binder	SPOT peptide array binding signal intensity
FPGKKSPRLPHRNKK	13.5

target: CaAbp1-D1; test: as above
How it was run: as §1

Binder	SPOT peptide array binding signal intensity
FPGKKSPRLPHRNKK	2250

target: CaAbp1-D2; test: as above
How it was run: as §1

Binder	SPOT peptide array binding signal intensity
FPGKKSPRLPHRNKK	2660

target: CaBbc1; test: as above
How it was run: as §1

Binder	SPOT peptide array binding signal intensity
FPGKKSPRLPHRNKK	372

target: CaBem1-D1; test: as above
How it was run: as §1

Binder	SPOT peptide array binding signal intensity
FPGKKSPRLPHRNKK	49.8

target: CaBzz1-D1; test: as above
How it was run: as §1

Binder	SPOT peptide array binding signal intensity
FPGKKSPRLPHRNKK	167

target: CaBzz1-D2; test: as above
How it was run: as §1

Binder	SPOT peptide array binding signal intensity
FPGKKSPRLPHRNKK	126

target: CaCyk3; test: as above
How it was run: as §1

Binder	SPOT peptide array binding signal intensity
FPGKKSPRLPHRNKK	4.75

target: CaFus1; test: as above
How it was run: as §1

Binder	SPOT peptide array binding signal intensity
FPGKKSPRLPHRNKK	232

target: CaHof1; test: as above
How it was run: as §1

Binder	SPOT peptide array binding signal intensity
FPGKKSPRLPHRNKK	≤ 0

target: CaHse1; test: as above
How it was run: as §1

Binder	SPOT peptide array binding signal intensity
FPGKKSPRLPHRNKK	5.12

target: CaLsb1; test: as above
How it was run: as §1

Binder	SPOT peptide array binding signal intensity
FPGKKSPRLPHRNKK	0.25

target: CaLsb4; test: as above
How it was run: as §1

Binder	SPOT peptide array binding signal intensity
FPGKKSPRLPHRNKK	4250

target: CaMyo5; test: as above
How it was run: as §1

Binder	SPOT peptide array binding signal intensity
FPGKKSPRLPHRNKK	≤ 0

target: CaNbp2; test: as above
How it was run: as §1

Binder	SPOT peptide array binding signal intensity
FPGKKSPRLPHRNKK	216

target: CaRvs167; test: as above
How it was run: as §1

Binder	SPOT peptide array binding signal intensity
FPGKKSPRLPHRNKK	247

target: CaRvs167-3; test: as above
How it was run: as §1

Binder	SPOT peptide array binding signal intensity
FPGKKSPRLPHRNKK	7.25

target: CaSho1; test: as above
How it was run: as §1

Binder	SPOT peptide array binding signal intensity
FPGKKSPRLPHRNKK	152

target: CaSla1-D1-D2; test: as above
How it was run: as §1

Binder	SPOT peptide array binding signal intensity
FPGKKSPRLPHRNKK	332

target: CaSla1-D3; test: as above
How it was run: as §1

Binder	SPOT peptide array binding signal intensity
FPGKKSPRLPHRNKK	≤ 0

target: ScAbp1; test: as above
How it was run: as §1

Binder	SPOT peptide array binding signal intensity
FPGKKSPRLPHRNKK	918

target: ScBbc1; test: as above
How it was run: as §1

Binder	SPOT peptide array binding signal intensity
FPGKKSPRLPHRNKK	15.5

target: ScBem1-D1; test: as above
How it was run: as §1

Binder	SPOT peptide array binding signal intensity
FPGKKSPRLPHRNKK	7

target: ScBzz1-D1; test: as above
How it was run: as §1

Binder	SPOT peptide array binding signal intensity
FPGKKSPRLPHRNKK	9.5

target: ScBzz1-D2; test: as above
How it was run: as §1

Binder	SPOT peptide array binding signal intensity
FPGKKSPRLPHRNKK	4.25

target: ScCyk3; test: as above
How it was run: as §1

Binder	SPOT peptide array binding signal intensity
FPGKKSPRLPHRNKK	12.5

target: ScFus1; test: as above
How it was run: as §1

Binder	SPOT peptide array binding signal intensity
FPGKKSPRLPHRNKK	≤ 0

target: ScHof1; test: as above
How it was run: as §1

Binder	SPOT peptide array binding signal intensity
FPGKKSPRLPHRNKK	≤ 0

target: ScHse1; test: as above
How it was run: as §1

Binder	SPOT peptide array binding signal intensity
FPGKKSPRLPHRNKK	473

target: ScLsb1; test: as above
How it was run: as §1

Binder	SPOT peptide array binding signal intensity
FPGKKSPRLPHRNKK	47.1

target: ScLsb2; test: as above
How it was run: as §1

Binder	SPOT peptide array binding signal intensity
FPGKKSPRLPHRNKK	0.5

target: ScLsb3; test: as above
How it was run: as §1

Binder	SPOT peptide array binding signal intensity
FPGKKSPRLPHRNKK	3120

target: ScLsb4; test: as above
How it was run: as §1

Binder	SPOT peptide array binding signal intensity
FPGKKSPRLPHRNKK	1170

target: ScMyo3; test: as above
How it was run: as §1

Binder	SPOT peptide array binding signal intensity
FPGKKSPRLPHRNKK	≤ 0

target: ScMyo5; test: as above
How it was run: as §1

Binder	SPOT peptide array binding signal intensity
FPGKKSPRLPHRNKK	≤ 0

target: ScNbp2; test: as above
How it was run: as §1

Binder	SPOT peptide array binding signal intensity
FPGKKSPRLPHRNKK	186

target: ScPex13; test: as above
How it was run: as §1

Binder	SPOT peptide array binding signal intensity
FPGKKSPRLPHRNKK	393

target: ScRvs167; test: as above
How it was run: as §1

Binder	SPOT peptide array binding signal intensity
FPGKKSPRLPHRNKK	714

target: ScSho1; test: as above
How it was run: as §1

Binder	SPOT peptide array binding signal intensity
FPGKKSPRLPHRNKK	322

target: ScSla1-D1-D2; test: as above
How it was run: as §1

Binder	SPOT peptide array binding signal intensity
FPGKKSPRLPHRNKK	570

target: ScSla1-D3; test: as above
How it was run: as §1

Binder	SPOT peptide array binding signal intensity
FPGKKSPRLPHRNKK	5.25

target: SpAbp1-D1; test: as above
How it was run: as §1

Binder	SPOT peptide array binding signal intensity
FPGKKSPRLPHRNKK	756

target: SpBbc1; test: as above
How it was run: as §1

Binder	SPOT peptide array binding signal intensity
FPGKKSPRLPHRNKK	0.875

target: SpBzz1-D1; test: as above
How it was run: as §1

Binder	SPOT peptide array binding signal intensity
FPGKKSPRLPHRNKK	208

target: SpBzz1-D2; test: as above
How it was run: as §1

Binder	SPOT peptide array binding signal intensity
FPGKKSPRLPHRNKK	0.125

target: SpCyk3; test: as above
How it was run: as §1

Binder	SPOT peptide array binding signal intensity
FPGKKSPRLPHRNKK	1.53e-05

target: SpHof1; test: as above
How it was run: as §1

Binder	SPOT peptide array binding signal intensity
FPGKKSPRLPHRNKK	15.2

target: SpHof1-2; test: as above
How it was run: as §1

Binder	SPOT peptide array binding signal intensity
FPGKKSPRLPHRNKK	19.8

target: SpHof1-3; test: as above
How it was run: as §1

Binder	SPOT peptide array binding signal intensity
FPGKKSPRLPHRNKK	270

target: SpHse1; test: as above
How it was run: as §1

Binder	SPOT peptide array binding signal intensity
FPGKKSPRLPHRNKK	142

target: SpLsb1; test: as above
How it was run: as §1

Binder	SPOT peptide array binding signal intensity
FPGKKSPRLPHRNKK	17.9

target: SpLsb4; test: as above
How it was run: as §1

Binder	SPOT peptide array binding signal intensity
FPGKKSPRLPHRNKK	2700

target: SpMyo1; test: as above
How it was run: as §1

Binder	SPOT peptide array binding signal intensity
FPGKKSPRLPHRNKK	4.25

target: SpNbp2; test: as above
How it was run: as §1

Binder	SPOT peptide array binding signal intensity
FPGKKSPRLPHRNKK	176

target: SpPex13; test: as above
How it was run: as §1

Binder	SPOT peptide array binding signal intensity
FPGKKSPRLPHRNKK	6.5

target: SpRvs167; test: as above
How it was run: as §1

Binder	SPOT peptide array binding signal intensity
FPGKKSPRLPHRNKK	833

target: SpSla1-D1-D2; test: as above
How it was run: as §1

Binder	SPOT peptide array binding signal intensity
FPGKKSPRLPHRNKK	5

target: SpSla1-D3; test: as above
How it was run: as §1

Binder	SPOT peptide array binding signal intensity
FPGKKSPRLPHRNKK	13
